Source: the OligoGym collection

These sequences were tested against CSE1L (assay: pooled miR-30 sensor sort-seq; sequence = guide strand). Conditions: shRNA.
Also: reference of the scale not given here.

| Sequence | sensor-assay potency score (higher = more potent) |
| --- | --- |
| TACATTTCCAGATACCTTCTGA | -0.0308 |
| TTATGGATAAACATATTGCTTC | -0.779 |
| TCATCTTCAACAATTCTCCAGT | -0.0113 |
| TTAATCAAGAGAGGAATCGAGA | -0.818 |
| TAAGTATGAACAACAATACTTT | -0.402 |
| TATTGCTTCAAACATGTAGTGA | -0.339 |
| TAAGATTTCAGTAAACACCAAA | -0.574 |
| TATATTGGTCAACTGATTCAGG | -0.381 |
| TTCTGTGGAAAATCTTCTCTGC | 0.43 |
| TTGGGTTCTTACTAACAGCTAA | -0.417 |
| TTTTAAATAATGAATGTGCTGT | 0.306 |
| TTGACCTACAGGATCATGCTCT | 0.379 |
| TTGACTTAAATTCATGACGGTA | -0.629 |
| TAACAGCTAATAGCTTCTGTGT | -1.13 |
| TAGAAGATAAAAACCTTGGTGG | 0.264 |
| AAAACTTGCATAATCCTCGTAC | 0.387 |
| TTGAATTGCATTACTTACCAAC | -0.851 |
| TAATATATTTGATACCGTCAGC | -0.712 |
| TAGCAGAATCTCAACAAACGGT | -0.43 |
| TTGTGTAATTCCATGCTTCTGT | -0.12 |
| TTAGCTTTGCAAGTTATTCTTA | 0.362 |
| TTCATCTTCAACAATTCTCCAG | -0.255 |
